Data taken from PubChem BioAssay (NCI).
Values joined by “and” are separate entries in the source; they are usually repeats but may differ in a detail not shown here. Equal values may be shown once. About 83,000 compounds went through this panel and 20% of them were active in at least one assay; those are over-represented in the sample as a whole.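 48-hour exposure, single concentration, 96-well plates; percent growth endpoint where 0 means no net growth. Active: below 10.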 Active and inactive are the calls of the source.

System: BT-549 breast
Experiment: NCI-60 one-dose screen, 48 h (100 = growth as untreated, 0 = no growth, -100 = all killed)
Details: 10 µM
Protocol: Growth inhibition of the BT-549 human tumor cell line is measured as a screen for anti-cancer activity. Cells are grown in 96 well plates and exposed to the test compound for 48 hours. Compounds are tested at a single concentration, which is 10^-5 M for most compounds. The reported endpoint is percent growth (GI% or GIPRCNT), where numbers from 0 - 100% represent growth inhibition, and numbers from -100% - 0 represent cell death. For example, a value of 40 represents 60% growth inhibition. A value of 0 means no net growth occurred over the course of the experiment. A value of -40 indicates 40% of cells at the beginning of the experiment died by the end of the experiment. A value of -100 means all cells are dead at the end of the experiment.
NCI-60 Human Tumor Cell Lines Screen was performed using the standard one-dose NCI protocol, which is described in more detail at https://dtp.cancer.gov/discovery_development/nci-60/default.htm.
Compounds with GIPRCNT values below 10 were considered active. Activity score was based on GIPRCNT using the following formula: […]
Score is 0 for GIPRCNT values of 100 or above, 50 for GIPRCNT values of 0, and 100 for GIPRCNT values of -100.

Row | Structure (SMILES) | growth
1 | COc1ccc(/C=C(\C)[N+](=O)[O-])cc1OC | -29.7% (active)
2 | COc1cc(/C=C/[N+](=O)[O-])cc(Br)c1OC | 8.15% (active)
3 | C#CC1(O)CCC(C(C)(C)C)CC1 (stereo not given) | 122% (inactive)
4 | CC[C@@H](C)[C@@H]1NC(=O)C(NC(=O)C(CC(C)C)N(C)C(=O)C2CCCN2C(=O)C(C)O)C(C)OC(=O)C(Cc2ccc(OC)cc2)N(C)C(=O)C2CCCN2C(=O)C(CC(C)C)NC(=O)C(C)C(=O)C(C(C)C)OC(=O)C[C@H]1O (stereo not given in full) | -74.2% (active)
5 | C[CH2][Hg][S]c1ccccc1C(=O)O | -73.4% (active)
6 | COC(=O)C1C(O)C(C)C(O)C(C)/C=C\C=C(C)C(=O)Nc2c(C)c(OC(C)=O)c3c(c2O)C(=O)C(C)=C2OCOC(=C23)C(C)=CC(C)(O)C(O)C(C)C1O (stereo not given) | 121% (inactive)
7 | CS(=N)(=O)CCC(N)C(=O)O (stereo not given) | 99.2% (inactive)
8 | C=NCC#N | 103% (inactive) and 89.3% (inactive)
9 | C/C1=C\[C@H](C)C[C@H](C)OC(=O)C[C@H](c2ccc(O)cc2)NC(=O)[C@@H](Cc2c(Br)[nH]c3ccccc23)N(C)C(=O)[C@H](C)NC(=O)[C@@H](C)C1 | -76.6% (active)
10 | Oc1c(Cl)cc(Cl)c2ccccc12.[Cu+2] | 106% (inactive)
11 | COc1ccccc1/C=C/[N+](=O)[O-] | 82.4% (inactive)
12 | O=C(O)c1cc(Cc2ccc(O)c(C(=O)O)c2)ccc1O (tested in a mixture with another compound) | 73.8% (inactive)
13 | O=[N+]([O-])/C=C\c1ccc2c(c1)OCO2 | 91.7% (inactive)
14 | O=[N+]([O-])/C=C/c1ccc([N+](=O)[O-])cc1 | -75.2% (active) and 88.7% (inactive)
15 | COC12c3c(C)cc(O)c4c(=O)occ(c34)C(=O)C1C13COC(=O)c4c(O)cc(C)c(c41)C(=O)C2C3OC(C)=O (stereo not given) | 96.2% (inactive)
16 | COc1ccc(/C=C\[N+](=O)[O-])cc1OC | 92% (inactive) and 70.3% (inactive)
17 | COc1ccc2c(ccc3oc([N+](=O)[O-])cc32)c1 | -35.1% (active)
18 | COc1cc([C@@H]2c3cc4c(c(O)c3C[C@H]3COC(=O)[C@@H]32)OCO4)cc(OC)c1OC | -12.9% (active)
19 | COc1cc2c(cc1OC)C13CCN4CC5=CCOC6CC(=O)N2C1C6C5CC43 (stereo not given) | 90.3% (inactive)
20 | CC(C)c1cc([N+](=O)[O-])cc([N+](=O)[O-])c1O | 96.4% (inactive)

Row | Structure (SMILES) | growth
21 | O=[N+]([O-])c1ccc(N2CCOCC2)c2c1no[n+]2[O-] | -41.5% (active)
22 | O=[P+](O)c1ccccc1 | 104% (inactive)
23 | NC(Cc1ccccc1)c1ccccc1 (stereo not given) | 91.1% (inactive) and 89.4% (inactive)
24 | [O-][n+]1ccccc1S | 93.5% (inactive)
25 | O=C(CBr)Nc1ccc(Cl)cc1 | 116% (inactive)
26 | O=C1CCC(=O)N1SC(Cl)(Cl)Cl | 104% (inactive)
27 | N#CCc1ccccc1 | 91.7% (inactive)
28 | COc1cc([N+](=O)[O-])c2ncccc2c1[N+](=O)[O-] | 98.2% (inactive)
29 | CCOP(=O)(OCC)C(O)c1ccccc1Cl (stereo not given) | 109% (inactive)
30 | CC/C(=C/c1ccc(OC)cc1OC)[N+](=O)[O-] | 37.1% (inactive)
31 | CC(C)(C)OOC(=O)/C=C\C(=O)OOC(C)(C)C | 104% (inactive)
32 | O=[N+]([O-])c1ccc(Br)c([N+](=O)[O-])c1 | 104% (inactive)
33 | CC/C(=C/c1ccc(OC)cc1)[N+](=O)[O-] | -34.5% (active)
34 | CCCCCCCC[N+]12CN3CN(CN(C3)C1)C2 | 94.4% (inactive)
35 | O=C(CBr)Nc1ccccc1 | 87% (inactive)
36 | NC(=O)c1cc([N+](=O)[O-])c(Cl)c([N+](=O)[O-])c1Cl | 68.3% (inactive)
37 | CC1CCC2(OC1)OC1C(O)C3C4CCC5CC(OC6OC(CO)C(OC7OC(CO)C(O)C(OC8OCC(O)C(O)C8O)C7OC7OC(CO)C(O)C(OC8OC(CO)C(O)C(O)C8O)C7O)C(O)C6O)C(O)CC5(C)C4CCC3(C)C1C2C (stereo not given) | -74.8% (active)
38 | CC(Cc1ccc2c(c1)OCO2)NN (stereo not given) | 96.7% (inactive)
39 | O=C1C(=O)c2ccccc2-c2ccccc21 | -75% (active)
40 | CC(=O)Nc1c2sscc-2n(C)c1=O | -96.4% (active)
